This is part of a sample that, as a whole, favours compounds with a hit. Of some 83,000 tested, about 20% had one in any assay.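 Negative percent growth values reflect cell death: -40 means 40% of the cells present at the start died, and -100 means all died.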 Active and inactive are the calls of the source. The calls were made as follows: active = growth percent below 10; inactive = the rest.
Experiments:
Experiment in all cases: NCI-60 one-dose screen, 48 h (100 = growth as untreated, 0 = no growth, -100 = all killed)
DU-145 prostate = details: 10 µM
K-562 leukemia = details: 10 µM
MALME-3M melanoma = details: 10 µM
RXF 393 renal = details: 10 µM
SF-268 CNS = details: 10 µM
SF-295 CNS = details: 10 µM
SF-539 CNS = details: 10 µM
UACC-257 melanoma = details: 10 µM
M14 melanoma = details: 10 µM
HCT-15 colon = details: 10 µM
HT29 colon = details: 10 µM
SNB-75 CNS = details: 10 µM
U251 CNS = details: 10 µM
PC-3 prostate = details: 10 µM
SK-MEL-5 melanoma = details: 10 µM
UACC-62 melanoma = details: 10 µM unless noted
LOX IMVI melanoma = details: 10 µM
SK-MEL-28 melanoma = details: 10 µM
MDA-MB-231 breast = details: 10 µM
SNB-19 CNS = details: 10 µM

Measured: growth

c1csc(-c2cc(-c3cc(-c4cccs4)[nH]n3)n[nH]2)c1
inactive: DU-145 prostate 106% | K-562 leukemia 84.7% | MALME-3M melanoma 88.3% | RXF 393 renal 112% | SF-268 CNS 107% | SF-295 CNS 96.8% | SF-539 CNS 93.8% | UACC-257 melanoma 109% | M14 melanoma 96.9% | HCT-15 colon 98.9% | HT29 colon 106% | SNB-75 CNS 128% | U251 CNS 106% | PC-3 prostate 87.3% | SK-MEL-5 melanoma 99.2% | UACC-62 melanoma 84.4% | LOX IMVI melanoma 87.2% | SK-MEL-28 melanoma 105%

CN(C)CCC(=O)c1ccc(O)cc1
inactive: DU-145 prostate 104% | K-562 leukemia 104% | MALME-3M melanoma 108% | RXF 393 renal 112% | SF-268 CNS 95.5% | SF-295 CNS 106% | SF-539 CNS 104% | UACC-257 melanoma 105% | M14 melanoma 104% | HCT-15 colon 104% | HT29 colon 105% | SNB-75 CNS 93.7% | U251 CNS 100% | PC-3 prostate 106% | SK-MEL-5 melanoma 99.9% | LOX IMVI melanoma 97.2% | SK-MEL-28 melanoma 110%

COc1ccc(-c2cc(-c3cc(-c4ccc(OC)cc4)nc(N)n3)nc(N)n2)cc1
inactive: DU-145 prostate 102% | K-562 leukemia 98.9% | MALME-3M melanoma 91.2% | RXF 393 renal 101% | SF-268 CNS 102% | SF-295 CNS 96.2% | SF-539 CNS 98.1% | UACC-257 melanoma 99.4% | HCT-15 colon 103% | HT29 colon 105% | SNB-75 CNS 91.4% | U251 CNS 101% | PC-3 prostate 96.5% | SK-MEL-5 melanoma 97.1% | UACC-62 melanoma 91.4% | LOX IMVI melanoma 95% | SK-MEL-28 melanoma 103%

OC1CCCc2ccccc21 (configuration not stated)
inactive: DU-145 prostate 114% | K-562 leukemia 97.9% | MALME-3M melanoma 78.8% | MDA-MB-231 breast 117% | SF-268 CNS 116% | SF-295 CNS 93.2% | SF-539 CNS 96.4% | M14 melanoma 113% | HCT-15 colon 108% | HT29 colon 101% | SNB-75 CNS 88% | SNB-19 CNS 90.8% | U251 CNS 108% | PC-3 prostate 103% | SK-MEL-5 melanoma 111% | UACC-62 melanoma 100% | LOX IMVI melanoma 104% | SK-MEL-28 melanoma 120%

O=C(Cc1nc2ccc([N+](=O)[O-])cc2nc1CC(=O)c1ccccc1)c1ccccc1
active: LOX IMVI melanoma 3.86%
inactive: DU-145 prostate 50.6% | K-562 leukemia 43.8% | MALME-3M melanoma 46.8% | RXF 393 renal 89.1% | SF-268 CNS 73.9% | SF-295 CNS 53% | SF-539 CNS 18.3% | UACC-257 melanoma 86.9% | M14 melanoma 48.4% | HCT-15 colon 35.2% | HT29 colon 75.3% | SNB-75 CNS 65.2% | U251 CNS 49.2% | PC-3 prostate 59.4% | SK-MEL-5 melanoma 55% | UACC-62 melanoma 53.2% | SK-MEL-28 melanoma 64.7%

CSc1[nH]c(=O)ncc1F
inactive: DU-145 prostate 106% | K-562 leukemia 111% | MALME-3M melanoma 97.8% | RXF 393 renal 105% | SF-295 CNS 97.4% | SF-539 CNS 95.7% | UACC-257 melanoma 72.8% | M14 melanoma 103% | HCT-15 colon 100% | HT29 colon 112% | SNB-75 CNS 102% | U251 CNS 100% | PC-3 prostate 96.5% | SK-MEL-5 melanoma 101% | UACC-62 melanoma 92.8% | LOX IMVI melanoma 95.8%

COc1cc2c(cc1OC)[C@H](C(=O)O)[C@@H](c1ccc(OC(C)C)c(OC)c1)N(C)C2=O
inactive: DU-145 prostate 114% | K-562 leukemia 99.6% | MALME-3M melanoma 94.8% | MDA-MB-231 breast 104% | SF-268 CNS 116% | SF-295 CNS 94.5% | SF-539 CNS 94.4% | M14 melanoma 104% | HCT-15 colon 101% | HT29 colon 105% | SNB-75 CNS 90.4% | SNB-19 CNS 94.8% | U251 CNS 97.3% | PC-3 prostate 90% | SK-MEL-5 melanoma 102% | UACC-62 melanoma 89.6% | LOX IMVI melanoma 94.7% | SK-MEL-28 melanoma 116%

COc1ccc(C2OC(N)=C(O)C2=O)cc1OC (configuration not stated)
inactive: DU-145 prostate 109% | K-562 leukemia 94.6% | MALME-3M melanoma 95.5% | RXF 393 renal 110% | SF-268 CNS 101% | SF-295 CNS 99.9% | SF-539 CNS 90.9% | UACC-257 melanoma 106% | M14 melanoma 111% | HCT-15 colon 101% | HT29 colon 108% | SNB-75 CNS 101% | U251 CNS 111% | PC-3 prostate 97.2% | SK-MEL-5 melanoma 102% | UACC-62 melanoma 93.7% | LOX IMVI melanoma 102% | SK-MEL-28 melanoma 105%

CC(=O)Cc1cc(-c2cc(CC(C)=O)[nH]n2)n[nH]1
inactive: DU-145 prostate 107% | K-562 leukemia 99.5% | MALME-3M melanoma 94.6% | RXF 393 renal 103% | SF-268 CNS 98.5% | SF-295 CNS 94.7% | SF-539 CNS 98% | UACC-257 melanoma 93% | M14 melanoma 99.5% | HCT-15 colon 99.4% | HT29 colon 102% | SNB-75 CNS 87.1% | U251 CNS 97.7% | PC-3 prostate 96.7% | SK-MEL-5 melanoma 99.6% | UACC-62 melanoma 90.3% | LOX IMVI melanoma 96.3% | SK-MEL-28 melanoma 107%

CCS(=O)(=O)c1cc(=O)[nH]c(=O)[nH]1
inactive: DU-145 prostate 109% | K-562 leukemia 128% | MALME-3M melanoma 56.9% | MDA-MB-231 breast 101% | SF-268 CNS 105% | SF-295 CNS 122% | SF-539 CNS 111% | UACC-257 melanoma 44.4% | HCT-15 colon 109% | HT29 colon 101% | SNB-75 CNS 82.4% | SNB-19 CNS 102% | U251 CNS 93.8% | PC-3 prostate 124% | SK-MEL-5 melanoma 93.2% | SK-MEL-28 melanoma 98.9%

Cc1cc(NC(=O)CSCC(=O)O)no1
inactive: DU-145 prostate 112% | K-562 leukemia 117% | MALME-3M melanoma 96.8% | RXF 393 renal 103% | SF-268 CNS 114% | SF-295 CNS 94.2% | SF-539 CNS 96.4% | UACC-257 melanoma 95.4% | M14 melanoma 99.6% | HCT-15 colon 96.7% | HT29 colon 98.5% | SNB-75 CNS 102% | U251 CNS 101% | PC-3 prostate 98.6% | SK-MEL-5 melanoma 101% | UACC-62 melanoma 94.7% | LOX IMVI melanoma 103% | SK-MEL-28 melanoma 108%

CCS(=O)(=O)CCCl
inactive: DU-145 prostate 96.8% | K-562 leukemia 93% | MALME-3M melanoma 93.3% | RXF 393 renal 105% | SF-268 CNS 106% | SF-295 CNS 102% | SF-539 CNS 104% | UACC-257 melanoma 94.5% | M14 melanoma 94.4% | HCT-15 colon 91.8% | HT29 colon 110% | SNB-75 CNS 123% | U251 CNS 102% | PC-3 prostate 99.5% | SK-MEL-5 melanoma 94.3% | UACC-62 melanoma 85.1% | LOX IMVI melanoma 81.7% | SK-MEL-28 melanoma 106%

c1c(-c2cc(C3CC3)[nH]n2)n[nH]c1C1CC1
inactive: DU-145 prostate 111% | K-562 leukemia 70.9% | MALME-3M melanoma 92.2% | RXF 393 renal 108% | SF-268 CNS 107% | SF-295 CNS 98% | SF-539 CNS 101% | UACC-257 melanoma 90.8% | M14 melanoma 98.9% | HCT-15 colon 103% | HT29 colon 98.7% | SNB-75 CNS 112% | U251 CNS 95.2% | PC-3 prostate 98.1% | SK-MEL-5 melanoma 82.1% | UACC-62 melanoma 87.2% | LOX IMVI melanoma 77.8% | SK-MEL-28 melanoma 100%

CCc1nn(Cc2ccccc2)c2nc(C)c(CCc3ccccc3)c(Cl)c12
inactive: DU-145 prostate 102% | K-562 leukemia 61.1% | MALME-3M melanoma 75.5% | MDA-MB-231 breast 99.7% | SF-268 CNS 106% | SF-295 CNS 85.1% | SF-539 CNS 86.7% | HCT-15 colon 98.5% | HT29 colon 88.6% | SNB-75 CNS 93.2% | SNB-19 CNS 80.2% | U251 CNS 96.9% | PC-3 prostate 76% | SK-MEL-5 melanoma 82.7% | UACC-62 melanoma 84.5% | LOX IMVI melanoma 92.6% | SK-MEL-28 melanoma 107%

CCCCNC(=O)C(=O)NCCCC
inactive: DU-145 prostate 103% | K-562 leukemia 108% | MALME-3M melanoma 95.4% | RXF 393 renal 107% | SF-268 CNS 97.9% | SF-295 CNS 102% | SF-539 CNS 101% | UACC-257 melanoma 105% | HCT-15 colon 105% | HT29 colon 120% | SNB-75 CNS 116% | U251 CNS 114% | PC-3 prostate 105% | SK-MEL-5 melanoma 100% | UACC-62 melanoma 92.6% | LOX IMVI melanoma 102%

COc1ccc2c(c1)CCc1c-2n[nH]c1-c1[nH]nc2c1CCc1cc(OC)ccc1-2
inactive: DU-145 prostate 86.2% | K-562 leukemia 20.8% | MALME-3M melanoma 46.6% | RXF 393 renal 54.3% | SF-268 CNS 86.2% | SF-295 CNS 29.6% | SF-539 CNS 31.8% | UACC-257 melanoma 82.5% | M14 melanoma 36.1% | HCT-15 colon 35.6% | HT29 colon 52.3% | SNB-75 CNS 29.3% | U251 CNS 54.2% | PC-3 prostate 50.4% | SK-MEL-5 melanoma 37.2% | UACC-62 melanoma 25.8% | LOX IMVI melanoma 43.8% | SK-MEL-28 melanoma 58.7%

COC(=O)c1[nH]c(=O)c(C#N)c(C(=O)OC)c1C(=O)c1ccccc1
inactive: DU-145 prostate 104% | K-562 leukemia 102% | MALME-3M melanoma 96.8% | RXF 393 renal 122% | SF-268 CNS 99.4% | SF-295 CNS 96.2% | SF-539 CNS 97.1% | UACC-257 melanoma 86.1% | M14 melanoma 107% | HCT-15 colon 98.1% | HT29 colon 113% | SNB-75 CNS 85.6% | U251 CNS 96.8% | PC-3 prostate 103% | SK-MEL-5 melanoma 100% | UACC-62 melanoma 88.6% | LOX IMVI melanoma 89.9% | SK-MEL-28 melanoma 101%

Reference: PubChem BioAssay (NCI)
